Source: publication PMC7862700, “An all-to-all approach to the identification of sequence-specific readers for epigenetic DNA modifications on cytosine”

Experiments:
Test in all cases: DAPPL (digital affinity profiling via proximity ligation, sequencing); 10 mM Tris-HCl pH 7.5, 50 mM NaCl, 1 mM DTT, 4% glycerol, room temperature, 30 min; GST-TFs on glutathione beads, 16-mer random dsDNA library, 0.1% formaldehyde crosslink after washing; high values mean tight binding
[1] = biological target: T1, FEV (Homo sapiens, UniProt Q99581 1-238); details: protein: recombinant; tags: N-terminal GST; dsDNA, one strand shown
T1 sequence: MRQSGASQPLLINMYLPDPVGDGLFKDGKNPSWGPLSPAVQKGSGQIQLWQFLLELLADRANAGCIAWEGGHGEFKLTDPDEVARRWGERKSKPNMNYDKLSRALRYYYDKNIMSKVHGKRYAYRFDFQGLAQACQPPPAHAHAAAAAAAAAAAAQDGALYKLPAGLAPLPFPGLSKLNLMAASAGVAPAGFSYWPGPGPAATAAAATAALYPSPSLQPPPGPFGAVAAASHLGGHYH
Summary of the method: (§1)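 In yeast, human transcription factors were expressed with a GST fusion, then pulled down on glutathione beads and given DNA barcodes. Pooled with a tag-only sample, they were exposed to 200 nmole of a 16-mer random double-stranded DNA library (Tris/NaCl/DTT/glycerol buffer, room temperature, 30 min), washed, crosslinked with 0.1% formaldehyde, proximity-ligated using BsaI/T4 ligase for 1 h at 37 °C, PCR-amplified and read on an Illumina NextSeq500. Each hexamer's frequency of reads for a factor, divided by the matching frequency for the tag-only sample, gives the binding signal.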

[2] = biological target: ETV5 (Homo sapiens, UniProt P41161 1-510); details: protein: recombinant; tags: N-terminal GST; dsDNA, one strand shown
ETV5, sequence (P41161 whole entry): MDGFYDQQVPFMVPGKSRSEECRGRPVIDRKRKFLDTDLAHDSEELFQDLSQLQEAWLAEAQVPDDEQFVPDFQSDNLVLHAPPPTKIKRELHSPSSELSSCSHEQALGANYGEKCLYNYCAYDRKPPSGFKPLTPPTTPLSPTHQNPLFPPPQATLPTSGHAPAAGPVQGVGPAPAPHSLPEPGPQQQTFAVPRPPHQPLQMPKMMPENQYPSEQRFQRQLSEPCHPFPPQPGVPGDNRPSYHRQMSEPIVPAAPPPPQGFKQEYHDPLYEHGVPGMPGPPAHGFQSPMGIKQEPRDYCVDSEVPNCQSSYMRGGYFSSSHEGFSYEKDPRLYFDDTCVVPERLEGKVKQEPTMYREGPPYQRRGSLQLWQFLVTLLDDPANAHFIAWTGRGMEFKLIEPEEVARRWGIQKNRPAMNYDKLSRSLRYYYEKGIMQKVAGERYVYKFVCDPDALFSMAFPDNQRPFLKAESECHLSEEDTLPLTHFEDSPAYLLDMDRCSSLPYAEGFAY
Summary of the method: as §1

[3] = biological target: HSF1 (Homo sapiens, UniProt Q00613 1-529); details: protein: recombinant; tags: N-terminal GST; chain copies: 3; dsDNA, one strand shown
HSF1, sequence (Q00613 whole entry): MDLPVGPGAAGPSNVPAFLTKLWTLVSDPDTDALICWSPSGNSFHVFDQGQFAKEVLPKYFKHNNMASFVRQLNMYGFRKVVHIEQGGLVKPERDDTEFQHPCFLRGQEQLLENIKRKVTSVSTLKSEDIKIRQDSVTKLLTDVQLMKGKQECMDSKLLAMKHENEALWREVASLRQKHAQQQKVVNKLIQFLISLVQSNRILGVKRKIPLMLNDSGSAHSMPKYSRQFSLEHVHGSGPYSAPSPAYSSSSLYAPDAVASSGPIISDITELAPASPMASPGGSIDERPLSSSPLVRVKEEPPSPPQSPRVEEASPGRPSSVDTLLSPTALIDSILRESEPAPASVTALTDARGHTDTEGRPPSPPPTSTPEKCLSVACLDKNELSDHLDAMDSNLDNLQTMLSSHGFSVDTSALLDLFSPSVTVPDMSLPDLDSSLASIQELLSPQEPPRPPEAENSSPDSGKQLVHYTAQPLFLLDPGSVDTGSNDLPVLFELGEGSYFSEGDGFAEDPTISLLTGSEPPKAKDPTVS
Summary of the method: as §1

[4] = biological target: T2, SPIC (Homo sapiens, UniProt Q8N5J4 1-248); details: protein: recombinant; tags: N-terminal GST; dsDNA, one strand shown
T2 sequence: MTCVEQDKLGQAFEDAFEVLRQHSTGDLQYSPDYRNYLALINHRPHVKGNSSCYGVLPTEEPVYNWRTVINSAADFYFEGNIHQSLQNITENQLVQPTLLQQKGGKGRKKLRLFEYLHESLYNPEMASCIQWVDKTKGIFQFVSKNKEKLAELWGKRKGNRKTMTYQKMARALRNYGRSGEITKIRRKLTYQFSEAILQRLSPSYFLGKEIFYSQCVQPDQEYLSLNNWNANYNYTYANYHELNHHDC
Summary of the method: as §1

[5] = biological target: ELF4 (Homo sapiens, UniProt Q99607 1-663); details: protein: recombinant; tags: N-terminal GST; dsDNA, one strand shown
ELF4, sequence (Q99607 whole entry): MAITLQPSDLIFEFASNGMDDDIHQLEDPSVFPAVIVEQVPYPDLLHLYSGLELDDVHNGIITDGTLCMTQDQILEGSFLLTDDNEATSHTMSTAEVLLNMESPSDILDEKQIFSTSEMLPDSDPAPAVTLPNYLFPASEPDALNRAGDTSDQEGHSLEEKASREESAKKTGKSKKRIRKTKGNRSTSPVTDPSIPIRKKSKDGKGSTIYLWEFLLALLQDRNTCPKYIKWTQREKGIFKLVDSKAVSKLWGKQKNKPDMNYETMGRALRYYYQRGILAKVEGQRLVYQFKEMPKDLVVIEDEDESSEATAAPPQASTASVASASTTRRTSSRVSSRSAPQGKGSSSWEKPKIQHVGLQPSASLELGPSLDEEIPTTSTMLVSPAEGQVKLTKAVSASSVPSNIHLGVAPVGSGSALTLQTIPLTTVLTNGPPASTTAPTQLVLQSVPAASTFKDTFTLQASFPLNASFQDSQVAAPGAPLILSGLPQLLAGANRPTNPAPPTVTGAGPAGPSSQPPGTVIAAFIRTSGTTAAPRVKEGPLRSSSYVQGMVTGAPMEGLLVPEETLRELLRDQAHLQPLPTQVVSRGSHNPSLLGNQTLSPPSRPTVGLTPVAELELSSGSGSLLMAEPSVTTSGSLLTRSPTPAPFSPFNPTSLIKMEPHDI
Summary of the method: as §1

[6] = biological target: T3, ELK4 (Homo sapiens, UniProt P28324-2 1-405); details: protein: recombinant; tags: N-terminal GST; dsDNA, one strand shown
T3 sequence: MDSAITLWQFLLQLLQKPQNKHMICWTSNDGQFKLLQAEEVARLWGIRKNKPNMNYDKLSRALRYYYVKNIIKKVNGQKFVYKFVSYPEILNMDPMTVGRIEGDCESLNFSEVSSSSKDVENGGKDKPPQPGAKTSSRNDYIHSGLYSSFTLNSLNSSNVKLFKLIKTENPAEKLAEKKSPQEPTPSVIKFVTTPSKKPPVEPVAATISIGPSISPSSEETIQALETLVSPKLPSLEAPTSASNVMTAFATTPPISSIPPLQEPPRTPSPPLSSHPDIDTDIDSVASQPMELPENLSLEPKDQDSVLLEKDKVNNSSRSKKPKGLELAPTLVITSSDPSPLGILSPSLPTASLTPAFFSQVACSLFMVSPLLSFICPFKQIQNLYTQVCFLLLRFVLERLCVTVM
Summary of the method: as §1

[7] = biological target: T4, ETV2 (Homo sapiens, UniProt O00321 1-342); details: protein: recombinant; tags: N-terminal GST; dsDNA, one strand shown
T4 sequence: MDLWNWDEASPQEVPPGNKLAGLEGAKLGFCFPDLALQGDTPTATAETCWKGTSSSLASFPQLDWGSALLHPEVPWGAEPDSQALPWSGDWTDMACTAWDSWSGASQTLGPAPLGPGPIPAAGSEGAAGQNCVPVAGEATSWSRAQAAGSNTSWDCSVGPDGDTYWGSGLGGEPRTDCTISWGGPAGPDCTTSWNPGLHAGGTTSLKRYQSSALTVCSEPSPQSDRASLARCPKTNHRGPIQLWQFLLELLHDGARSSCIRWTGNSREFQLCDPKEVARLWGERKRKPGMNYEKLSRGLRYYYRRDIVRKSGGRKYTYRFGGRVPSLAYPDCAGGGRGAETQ
Summary of the method: as §1

[8] = biological target: T5, ELF3 (Homo sapiens, UniProt P78545 1-371); details: protein: recombinant; tags: N-terminal GST; dsDNA, one strand shown
T5 sequence: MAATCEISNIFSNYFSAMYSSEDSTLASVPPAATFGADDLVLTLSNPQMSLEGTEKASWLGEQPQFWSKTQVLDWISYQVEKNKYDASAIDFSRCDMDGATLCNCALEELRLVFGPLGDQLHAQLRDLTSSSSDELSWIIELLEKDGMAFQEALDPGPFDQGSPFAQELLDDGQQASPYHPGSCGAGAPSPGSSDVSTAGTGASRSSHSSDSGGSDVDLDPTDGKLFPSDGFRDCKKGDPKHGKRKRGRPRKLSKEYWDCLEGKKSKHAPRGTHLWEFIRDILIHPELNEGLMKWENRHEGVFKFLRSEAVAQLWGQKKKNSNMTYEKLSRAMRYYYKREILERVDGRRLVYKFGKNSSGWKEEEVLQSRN
Summary of the method: as §1

[9] = biological target: CRX (Homo sapiens, UniProt O43186 1-299); details: protein: recombinant; tags: N-terminal GST; dsDNA, one strand shown
CRX, sequence (O43186 whole entry): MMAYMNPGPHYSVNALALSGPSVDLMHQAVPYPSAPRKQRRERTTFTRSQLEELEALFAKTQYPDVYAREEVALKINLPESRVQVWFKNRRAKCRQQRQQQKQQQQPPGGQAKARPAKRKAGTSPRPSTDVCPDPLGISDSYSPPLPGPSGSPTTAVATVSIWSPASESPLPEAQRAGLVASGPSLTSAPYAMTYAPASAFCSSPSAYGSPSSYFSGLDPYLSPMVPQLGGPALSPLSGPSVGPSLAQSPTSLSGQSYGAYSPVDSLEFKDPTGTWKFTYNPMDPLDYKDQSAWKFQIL
Summary of the method: as §1

[10] = biological target: ETV1 (Homo sapiens, UniProt P50549 1-477); details: protein: recombinant; tags: N-terminal GST; dsDNA, one strand shown
ETV1, sequence (P50549 whole entry): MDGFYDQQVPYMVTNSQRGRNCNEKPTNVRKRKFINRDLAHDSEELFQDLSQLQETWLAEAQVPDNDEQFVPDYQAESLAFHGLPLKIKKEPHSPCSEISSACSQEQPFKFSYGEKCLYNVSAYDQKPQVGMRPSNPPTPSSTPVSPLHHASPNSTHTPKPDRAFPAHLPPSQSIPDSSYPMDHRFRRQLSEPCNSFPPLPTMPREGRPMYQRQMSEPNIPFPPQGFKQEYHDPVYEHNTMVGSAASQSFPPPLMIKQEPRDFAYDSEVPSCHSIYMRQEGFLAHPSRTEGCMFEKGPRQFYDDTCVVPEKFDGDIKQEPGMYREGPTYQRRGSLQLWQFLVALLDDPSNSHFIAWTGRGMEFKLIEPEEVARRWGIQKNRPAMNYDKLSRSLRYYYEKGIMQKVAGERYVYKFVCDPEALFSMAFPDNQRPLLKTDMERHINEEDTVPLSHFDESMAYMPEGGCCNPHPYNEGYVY
Summary of the method: as §1

[11] = biological target: T6, ERF (Homo sapiens, UniProt P50548 1-548); details: protein: recombinant; tags: N-terminal GST; dsDNA, one strand shown
T6 sequence: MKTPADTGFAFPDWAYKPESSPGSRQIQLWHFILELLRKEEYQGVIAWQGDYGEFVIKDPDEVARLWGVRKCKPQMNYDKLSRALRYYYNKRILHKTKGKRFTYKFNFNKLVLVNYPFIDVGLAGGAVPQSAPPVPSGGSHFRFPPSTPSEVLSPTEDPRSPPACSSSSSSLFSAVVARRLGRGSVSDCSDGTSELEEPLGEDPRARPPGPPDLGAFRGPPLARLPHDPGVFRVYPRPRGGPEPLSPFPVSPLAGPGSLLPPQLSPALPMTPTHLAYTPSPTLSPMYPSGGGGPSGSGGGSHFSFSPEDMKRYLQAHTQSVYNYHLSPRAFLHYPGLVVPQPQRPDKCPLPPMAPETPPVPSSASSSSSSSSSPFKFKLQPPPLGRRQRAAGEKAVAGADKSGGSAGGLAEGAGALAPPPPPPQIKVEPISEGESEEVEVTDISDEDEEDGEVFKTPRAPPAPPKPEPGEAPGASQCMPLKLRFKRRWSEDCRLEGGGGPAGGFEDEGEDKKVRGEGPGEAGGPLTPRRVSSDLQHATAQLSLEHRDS
Summary of the method: as §1

[12] = biological target: T7, ETV3L (Homo sapiens, UniProt Q6ZN32 1-361); details: protein: recombinant; tags: N-terminal GST; dsDNA, one strand shown
T7 sequence: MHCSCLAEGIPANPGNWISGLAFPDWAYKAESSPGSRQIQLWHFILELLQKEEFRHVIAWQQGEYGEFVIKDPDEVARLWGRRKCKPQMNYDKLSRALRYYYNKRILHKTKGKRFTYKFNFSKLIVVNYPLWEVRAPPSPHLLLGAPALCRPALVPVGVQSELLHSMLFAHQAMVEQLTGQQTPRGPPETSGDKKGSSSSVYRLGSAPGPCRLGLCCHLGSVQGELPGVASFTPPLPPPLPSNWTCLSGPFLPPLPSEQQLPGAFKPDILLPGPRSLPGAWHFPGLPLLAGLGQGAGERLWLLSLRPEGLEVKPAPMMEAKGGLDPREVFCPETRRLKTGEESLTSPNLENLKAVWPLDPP
Summary of the method: as §1

[13] = biological target: T8, ETS2 (Homo sapiens, UniProt P15036 1-469); details: protein: recombinant; tags: N-terminal GST; dsDNA, one strand shown
T8 sequence: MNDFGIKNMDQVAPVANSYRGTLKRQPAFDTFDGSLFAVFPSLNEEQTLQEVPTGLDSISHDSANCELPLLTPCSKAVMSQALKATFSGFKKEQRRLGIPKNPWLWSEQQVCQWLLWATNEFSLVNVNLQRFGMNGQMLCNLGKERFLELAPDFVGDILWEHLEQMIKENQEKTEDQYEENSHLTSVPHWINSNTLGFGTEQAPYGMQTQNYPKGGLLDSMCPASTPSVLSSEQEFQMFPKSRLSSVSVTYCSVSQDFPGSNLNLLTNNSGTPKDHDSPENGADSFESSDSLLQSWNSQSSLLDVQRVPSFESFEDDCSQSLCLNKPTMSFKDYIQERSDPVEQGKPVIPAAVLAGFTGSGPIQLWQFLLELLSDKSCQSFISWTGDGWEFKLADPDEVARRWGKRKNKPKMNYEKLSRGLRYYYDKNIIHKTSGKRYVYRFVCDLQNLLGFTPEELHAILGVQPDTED
Summary of the method: as §1

[14] = biological target: T9, SPDEF (Homo sapiens, UniProt O95238 1-335); details: protein: recombinant; tags: N-terminal GST; dsDNA, one strand shown
T9 sequence: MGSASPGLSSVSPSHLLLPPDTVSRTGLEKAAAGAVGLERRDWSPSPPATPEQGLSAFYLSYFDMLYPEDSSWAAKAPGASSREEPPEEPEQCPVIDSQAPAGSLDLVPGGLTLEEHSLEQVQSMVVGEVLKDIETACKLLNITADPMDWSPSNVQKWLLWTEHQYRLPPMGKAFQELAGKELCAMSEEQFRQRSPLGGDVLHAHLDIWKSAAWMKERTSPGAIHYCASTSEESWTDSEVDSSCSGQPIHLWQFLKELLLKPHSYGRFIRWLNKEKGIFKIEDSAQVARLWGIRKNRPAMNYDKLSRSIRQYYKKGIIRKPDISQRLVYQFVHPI
Summary of the method: as §1

[15] = biological target: T10, ETV7 (Homo sapiens, UniProt Q9Y603 1-341); details: protein: recombinant; tags: N-terminal GST; dsDNA, one strand shown
T10 sequence: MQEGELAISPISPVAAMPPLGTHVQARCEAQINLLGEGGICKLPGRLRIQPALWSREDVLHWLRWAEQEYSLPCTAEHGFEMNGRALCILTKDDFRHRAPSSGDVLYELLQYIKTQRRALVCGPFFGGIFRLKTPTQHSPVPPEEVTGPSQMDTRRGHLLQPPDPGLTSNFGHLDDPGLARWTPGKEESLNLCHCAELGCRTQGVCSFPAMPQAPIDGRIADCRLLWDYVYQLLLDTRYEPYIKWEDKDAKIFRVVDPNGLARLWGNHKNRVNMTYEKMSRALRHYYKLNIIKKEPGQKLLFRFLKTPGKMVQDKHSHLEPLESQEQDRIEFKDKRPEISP
Summary of the method: as §1

[16] = biological target: T11, ELF5 (Homo sapiens, UniProt Q9UKW6-2 1-255); details: protein: recombinant; tags: N-terminal GST; dsDNA, one strand shown
T11 sequence: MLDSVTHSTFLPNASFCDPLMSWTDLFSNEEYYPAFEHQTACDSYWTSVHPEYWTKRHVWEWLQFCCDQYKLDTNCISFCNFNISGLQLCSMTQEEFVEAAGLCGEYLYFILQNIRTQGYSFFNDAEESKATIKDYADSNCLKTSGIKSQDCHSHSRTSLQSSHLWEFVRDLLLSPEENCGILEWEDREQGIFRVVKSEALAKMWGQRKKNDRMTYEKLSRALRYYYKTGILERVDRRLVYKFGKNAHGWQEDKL
Summary of the method: as §1

[17] = biological target: T12, ETV3 (Homo sapiens, UniProt P41162-2 1-143); details: protein: recombinant; tags: N-terminal GST; dsDNA, one strand shown
T12 sequence: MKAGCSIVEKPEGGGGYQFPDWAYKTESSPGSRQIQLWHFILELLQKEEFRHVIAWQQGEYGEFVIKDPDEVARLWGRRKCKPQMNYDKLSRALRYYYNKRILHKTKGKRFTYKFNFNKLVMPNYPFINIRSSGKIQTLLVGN
Summary of the method: as §1

[18] = biological target: ETV6 (Homo sapiens, UniProt P41212 1-452); details: protein: recombinant; tags: N-terminal GST; dsDNA, one strand shown
ETV6, sequence (P41212 whole entry): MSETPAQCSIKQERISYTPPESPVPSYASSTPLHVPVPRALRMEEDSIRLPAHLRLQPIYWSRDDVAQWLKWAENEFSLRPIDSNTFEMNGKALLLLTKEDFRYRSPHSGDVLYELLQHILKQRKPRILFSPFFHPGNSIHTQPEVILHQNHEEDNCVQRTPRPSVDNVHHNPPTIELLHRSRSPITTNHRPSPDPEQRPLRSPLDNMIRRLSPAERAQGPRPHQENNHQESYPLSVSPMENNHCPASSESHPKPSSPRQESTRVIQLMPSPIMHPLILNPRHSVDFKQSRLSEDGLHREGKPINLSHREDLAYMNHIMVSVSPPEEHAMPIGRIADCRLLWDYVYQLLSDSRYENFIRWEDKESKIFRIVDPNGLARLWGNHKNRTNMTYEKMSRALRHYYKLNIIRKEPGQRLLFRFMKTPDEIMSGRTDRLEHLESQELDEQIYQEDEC
Summary of the method: as §1

CCCCAA
binding signal [1]: 1.16 fold enrichment (6-mer frequency, TF over GST control)
binding signal [2]: 1.12 fold enrichment (6-mer frequency, TF over GST control)
binding signal [3]: 1.06 fold enrichment (6-mer frequency, TF over GST control)
binding signal [4]: 1.06 fold enrichment (6-mer frequency, TF over GST control)
binding signal [5]: 1.21 fold enrichment (6-mer frequency, TF over GST control)
binding signal [6]: 1.16 fold enrichment (6-mer frequency, TF over GST control)
binding signal [7]: 1.15 fold enrichment (6-mer frequency, TF over GST control)
binding signal [8]: 1.24 fold enrichment (6-mer frequency, TF over GST control)
binding signal [9]: 1.05 fold enrichment (6-mer frequency, TF over GST control)
binding signal [10]: 1.15 fold enrichment (6-mer frequency, TF over GST control)
binding signal [11]: 1.06 fold enrichment (6-mer frequency, TF over GST control)
binding signal [12]: 1.2 fold enrichment (6-mer frequency, TF over GST control)
binding signal [13]: 1.13 fold enrichment (6-mer frequency, TF over GST control)
binding signal [14]: 1.11 fold enrichment (6-mer frequency, TF over GST control)
binding signal [15]: 1.1 fold enrichment (6-mer frequency, TF over GST control)
binding signal [16]: 1.12 fold enrichment (6-mer frequency, TF over GST control)
binding signal [17]: 1.15 fold enrichment (6-mer frequency, TF over GST control)
binding signal [18]: 1.14 fold enrichment (6-mer frequency, TF over GST control)
